The text below walks through data of PubChem BioAssay AID720706 (Broad Institute, 2013).

The whole screen tested about 350,000 compounds, of which about 5,500 (1.6%) were called active.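 The calls were made as follows: active = significant combined selectivity score with lowered wild-type GFP, culture density cut under 30%, mutant RFP and density less affected; inactive = any of these conditions unmet.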 The list comes from a sample in which actives are over-represented; it also holds similar structures and randomly drawn compounds.

The nature of the experiment: GFP drop in mixed WT/humanized-ribosome E. coli culture – GFP/RFP fluorescence, OD600, single point, bacterial rRNA inhibitor project, primary screen (AID 720706). To be noted: E. coli WT GFP vs humanized-ribosome RFP mutants, 24 h; GFP signal change (wild-type ribosome): stronger effect = lower value, DMSO median 0, no signal -100; OD600 change: measured here: OD600 growth, DMSO median 0, no signal -100; RFP signal change: measured here: RFP humanized mutant strains, DMSO median 0, no signal -100, concentration not given here.
As to `CCC(=O)N1[C@@H](CO)[C@@H](c2ccccc2)C12CN(C(=O)Cc1ccccc1)C2`, the GFP signal change (wild-type ribosome) is 2.16% (inactive), the OD600 change amounted to 3.77% and the RFP signal change was -0.755%.
On the same counts, the results for `N#Cc1ccc(CSc2ncccn2)cc1` are -4.06% (inactive), -1.11% and -0.806%.
`O=C(Nc1nnc(SCc2c(Cl)cccc2Cl)s1)c1cccc([N+](=O)[O-])c1`: the GFP signal change (wild-type ribosome) is 1.43% (inactive), the OD600 change is -3.04% and the RFP signal change is -1.26%.
With `COc1ccc2c3c(n(C)c2c1)[C@H](CO)N(CC1CCCCC1)CC31CCN(Cc2nccs2)CC1`, the GFP signal change (wild-type ribosome) was 5.15% (inactive), the OD600 change is -34.3% and the RFP signal change was 21.2%.
The like results for `O=S(=O)(NCCOc1cccc2cccnc12)c1ccc(F)cc1` were, in that order, -21.1% (active), -16% and 1.43%.
For `CCc1nnc(NC(=O)C2CCN(C(=O)c3ccccc3C)CC2)s1`, the GFP signal change (wild-type ribosome) was 6.89% (inactive), the OD600 change is 6.36% and the RFP signal change was 0.577%.
On the same counts, the results for `Cc1ccc(N2C(=O)SC(N(CC(=O)O)c3ccc(C)cc3)C2=O)cc1` (stereo not drawn) are -19.1% (active), -12.3% and 8.05%.
The like results for `Cc1ccccc1-c1cnc2c(c1)C(=O)N([C@H](C)CO)C[C@@H](C)[C@H](CN(C)C(=O)c1cccnc1)O2` were, in that order, 2.61% (inactive), 12.8% and -2.14%.
The like results for `O=C(Nc1ccc(F)cc1)N1CC(=O)N2[C@H](CO)[C@H](c3ccc(C#Cc4ccccc4)cc3)[C@H]2C1` were, in that order, -32.4% (inactive), -57.1% and 29%.
Regarding `Cn1c(CCN2CCN(c3ccccn3)CC2)nc2cc(NS(=O)(=O)c3ccc(F)cc3)ccc21`, the GFP signal change (wild-type ribosome) is -28.9% (active), the OD600 change is -17% and the RFP signal change is 3.47%.
The like results for `O=C(CCNC(=O)c1ccc(Br)cc1)Nc1cccc(S(=O)(=O)N2CCCCC2)c1` were, in that order, -12.3% (inactive), -43.3% and 1.03%.
`O=C(N/N=C/c1ccccn1)c1cccc(NC(=O)c2ccc(Cl)cc2)c1`: the GFP signal change (wild-type ribosome) is -12.4% (inactive), the OD600 change stood at -9.16% and the RFP signal change was determined as -2.65%.
On the same counts, the results for `CNC[C@@H]1Oc2c(NC(=O)Nc3ccc(F)cc3)cccc2C(=O)N([C@@H](C)CO)C[C@@H]1C` are 0.51% (inactive), 5.77% and -0.32%.
The like results for `Cc1cccc(-c2ccc([C@H]3[C@H](CO)N4CCCCN(S(=O)(=O)c5cn(C)cn5)C[C@@H]34)cc2)c1` were, in that order, 2.02% (inactive), 3.81% and 1.54%.
Turning to `C[C@H](CO)N1C[C@H](C)[C@@H](CN(C)C(=O)C2CC2)Oc2cc(C#CC(C)(C)O)ccc2S1(=O)=O`, the GFP signal change (wild-type ribosome) was 1.02% (inactive), the OD600 change was 10.5% and the RFP signal change is -2.74%.
As for `COc1ccc(NS(=O)(=O)c2ccc(N3CCN(CCO)CC3)c([N+](=O)[O-])c2)cc1`, the GFP signal change (wild-type ribosome) was -3.32% (inactive), the OD600 change stood at 8.86% and the RFP signal change is 0.35%.
On to `CN1c2ccc(-c3ccc(C#N)cc3)cc2[C@@H]2[C@@H](CCN2C(=O)C2CCCCC2)[C@H]1CO`, for which the GFP signal change (wild-type ribosome) is -6.99% (inactive), the OD600 change was determined as -10.9% and the RFP signal change was determined as 6.2%.
The like results for `COC(=O)C1=CN(Cc2ccc(OC)c(OC)c2)C=C(C(=O)OC)C1c1cccs1` were, in that order, -4.13% (inactive), -22.2% and 6.91%.
The like results for `c1ccc2sc(NN=C3CCCC3)nc2c1` were, in that order, -34.8% (active), -19.9% and 0.135%.
Regarding `Cc1noc(C)c1NC(=O)Nc1ccc2c(c1)C(=O)N([C@@H](C)CO)C[C@H](C)[C@H](CN(C)CC1CCCCC1)O2`, the GFP signal change (wild-type ribosome) is 2.74% (inactive), the OD600 change was 1.93% and the RFP signal change was -1.48%.
Regarding `COC(=O)c1c(C)oc(C)c1S(=O)(=O)Nc1ccc(C(C)C)cc1`, the GFP signal change (wild-type ribosome) was -28.4% (active), the OD600 change is -12.4% and the RFP signal change was -2.19%.
As for `Cc1ccccc1NC(=O)c1cc(S(=O)(=O)Nc2cccc(C(=O)O)c2)ccc1Cl`, the GFP signal change (wild-type ribosome) is 9.89% (inactive), the OD600 change was found to be 8.39% and the RFP signal change came to -0.677%.
The like results for `COCC#Cc1ccc([C@H]2[C@H](CO)N3CCCCN(Cc4ccncc4)C[C@@H]23)cc1` were, in that order, -2.93% (inactive), -2.59% and -5.64%.
On the same counts, the results for `COc1ccc(-c2nc(N)ncc2-c2ccc(Cl)cc2)c(O)c1` are -4.3% (inactive), -9.82% and 0.567%.
The like results for `C[C@@H]1CN(C)C(=O)c2cccc(N(C)C)c2O[C@H]1CN(C)S(C)(=O)=O` were, in that order, 0.02% (inactive), -2.43% and -4.17%.
Consider `CCCNC(=O)N1[C@H](CO)[C@@H]2c3ccccc3N(C(=O)C3CC3)C[C@@H]21`, for which the GFP signal change (wild-type ribosome) was 6.32% (inactive), the OD600 change is 5.65% and the RFP signal change is 0.0995%.
On the same counts, the results for `C[C@@H]1CN([C@H](C)CO)C(=O)c2cc(-c3ccc(F)cc3)cnc2O[C@@H]1CN(C)Cc1ccc(C(=O)O)cc1` are -4.64% (inactive), 1.8% and -8.48%.
The like results for `C[C@@H]1CN([C@@H](C)CO)S(=O)(=O)c2ccc(C#C[C@@H](C)O)cc2O[C@@H]1CN(C)CC1CC1` were, in that order, 1.29% (inactive), -4.39% and -1.26%.
Consider `CN(Cc1ccccc1F)C[C@H]1[C@@H](c2ccccc2)[C@@H](CO)N1S(C)(=O)=O`, for which the GFP signal change (wild-type ribosome) is -3.23% (inactive), the OD600 change was found to be -1.8% and the RFP signal change was found to be -1.06%.
The like results for `COc1ccccc1-c1ccc([C@@H]2C[C@H]3[C@H](CON3C)CN2S(=O)(=O)c2cc(Cl)cc(Cl)c2)cc1` were, in that order, 6.53% (inactive), 14.8% and -4.58%.
On the same counts, the results for `COC(=O)[C@@H]1[C@@H](CO)[C@@H]2Cn3c(ccc(-c4ccccc4F)c3=O)[C@@H]2N1CC1CCOCC1` are 1.95% (inactive), -6.47% and 6.87%.
